{"source": "PubChem BioAssay"}
{"system": "glycogen synthase kinase-3 (GSK3A per assay name; protocol says GSK3B)", "assay": "compounds binding glycogen synthase kinase-3 – biochemical, small-molecule microarray, 635 nm fluorescence, GSK3A, primary screen (AID 1103); further: the record names both GSK3A and GSK3B", "conditions": "fluorescence 635 nm, higher = more signal"}
{"smiles": "CCO[C@H](c1cc(OC)cc([N+](=O)[O-])c1OC)[C@H](C)[C@@H](OC)[C@H](C)C=CCC(=O)OC", "composite z-score": 0.188}
{"smiles": "COC(=O)[C@H](C)NC(=O)CCC1CC(OC(=O)NCc2ccc3c(c2)OCO3)CC2(CCCC(COC(=O)NCCc3ccc(Cl)cc3)O2)O1", "note": "(stereo not given in full)", "composite z-score": 0.591}
{"smiles": "COc1ccc(COC(=O)NN=C2C[C@@H](O)[C@@H](O)[C@@H]3[C@@H]4C(=O)N(c5cccc(Oc6ccccc6)c5)C(=O)[C@@H]4CC[C@H]23)cc1", "composite z-score": -0.944}
{"smiles": "COc1cccc([C@H]2Oc3ccc(OC)cc3C(=NOCC[C@@H]3C=C[C@H](OC(C)=O)[C@@H](COC(C)=O)O3)[C@@H]2O)c1", "composite z-score": 0.321}
{"biological_target": "Epidermal growth factor receptor (Homo sapiens) (UniProt P00533)", "sequence (P00533 whole entry, looked up)": "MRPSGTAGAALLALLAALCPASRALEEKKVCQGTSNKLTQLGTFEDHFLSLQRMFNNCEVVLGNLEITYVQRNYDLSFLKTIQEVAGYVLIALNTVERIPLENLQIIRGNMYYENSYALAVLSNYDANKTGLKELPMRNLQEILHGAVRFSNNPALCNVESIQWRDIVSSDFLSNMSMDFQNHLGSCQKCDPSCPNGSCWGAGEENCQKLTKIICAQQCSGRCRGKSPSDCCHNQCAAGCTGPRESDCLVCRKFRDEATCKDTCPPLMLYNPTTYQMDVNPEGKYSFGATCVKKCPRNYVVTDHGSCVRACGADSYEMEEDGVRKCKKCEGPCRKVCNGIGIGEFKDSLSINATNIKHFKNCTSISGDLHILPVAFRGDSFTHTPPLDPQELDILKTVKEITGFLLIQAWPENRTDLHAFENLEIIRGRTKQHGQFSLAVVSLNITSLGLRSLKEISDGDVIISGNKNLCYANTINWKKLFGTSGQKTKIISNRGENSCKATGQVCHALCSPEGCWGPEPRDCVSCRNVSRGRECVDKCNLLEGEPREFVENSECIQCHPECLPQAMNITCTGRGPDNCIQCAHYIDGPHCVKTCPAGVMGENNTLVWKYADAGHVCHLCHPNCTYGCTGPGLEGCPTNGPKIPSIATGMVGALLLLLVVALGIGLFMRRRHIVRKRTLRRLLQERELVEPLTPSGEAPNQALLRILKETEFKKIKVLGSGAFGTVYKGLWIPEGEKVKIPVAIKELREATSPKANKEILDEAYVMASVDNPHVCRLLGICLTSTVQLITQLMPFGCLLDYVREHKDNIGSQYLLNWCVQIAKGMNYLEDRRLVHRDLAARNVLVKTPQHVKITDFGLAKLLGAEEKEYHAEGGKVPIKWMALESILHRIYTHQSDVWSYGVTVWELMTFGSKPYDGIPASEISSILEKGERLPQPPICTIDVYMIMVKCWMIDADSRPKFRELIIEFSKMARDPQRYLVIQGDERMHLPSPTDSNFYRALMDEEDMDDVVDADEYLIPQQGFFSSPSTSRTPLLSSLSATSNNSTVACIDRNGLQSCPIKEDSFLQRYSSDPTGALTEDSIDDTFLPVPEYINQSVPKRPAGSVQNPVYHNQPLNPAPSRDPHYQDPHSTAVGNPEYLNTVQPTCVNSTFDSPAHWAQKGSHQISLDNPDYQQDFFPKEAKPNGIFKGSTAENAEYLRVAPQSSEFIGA", "assay": "compounds binding epidermal growth factor receptor – biochemical, small-molecule microarray, 635 nm fluorescence, primary screen (AID 1104);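 further: score merges 667 nm emission intensity with spot signal to noise over triplicate slides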", "conditions": "EGFR binding, higher = more signal"}
{"smiles": "CCCCOC(OCCCC)C(O)CSc1ccc2ccccc2c1", "note": "(stereo not given)", "composite z-score": 0.549}
{"smiles": "CCOC(=O)CCN1C(=O)[C@H]2[C@H]3[C@H](O)[C@H](O)CC(=O)[C@@H]3CC[C@H]2C1=O", "composite z-score": 0.591}
{"smiles": "CON=C(C)CCN1CCCc2nc(C)c(C)cc21", "composite z-score": 0.695}
{"smiles": "COC(=O)CC=C1c2ccccc2[C@H](OC)[C@H]1C", "composite z-score": 0.33}
{"smiles": "C=CC[C@@H]1C=C[C@H](ON=C[C@@H](NS(=O)(=O)c2ccc(C)cc2)[C@H](C)C=CCC(=O)OC)[C@@H](CO)O1", "composite z-score": 0.516}
{"smiles": "O=C1C=C[C@@H](O)[C@@H]2[C@@H]3C(=O)N(c4cccc(Oc5ccccc5)c4)C(=O)[C@@H]3CC[C@@H]12", "composite z-score": 0.386}
{"smiles": "C=CC[C@@H]1C=C[C@H](Oc2ccc(C)cc2)[C@@H](COC(=O)NCc2cccc3ccccc23)O1", "composite z-score": -0.156}
{"smiles": "O=C1[C@H]2[C@H]3[C@H](O)[C@H](O)CC(=NOCc4ccccc4)[C@@H]3CC[C@H]2C(=O)N1c1cccc(Oc2ccccc2)c1", "composite z-score": 0.201}
{"smiles": "CCCC[C@H]1CN2[C@@H](CC[C@@H](C)[C@@H]2c2ccc(Br)cc2)C(=O)O1", "composite z-score": 0.457}
{"smiles": "CCOC(=O)[C@H](Cc1ccccc1)NC(=O)CCC1CC(OC(=O)NCc2cccc3ccccc23)CC2(CCCC(COC(=O)NCc3ccc4c(c3)OCO4)O2)O1", "note": "(stereo not given in full)", "composite z-score": 0.179}
{"smiles": "CC(C)(C)N1C(=O)[C@H]2[C@H]3[C@H](O)[C@H](O)CC(=NNC(=O)OCc4ccccc4)[C@@H]3CC[C@H]2C1=O", "composite z-score": 0.251}
{"smiles": "COc1ccc(OC[C@@H]2CC3[C@@H](c4ccc(Br)cc4)[C@H](C)CC[C@H]3C(=O)O2)cc1", "note": "(stereo not given in full)", "composite z-score": 0.885}
{"smiles": "CC(C)=CCCC(C)=CCON=C1C[C@@H](O)[C@@H](O)[C@@H]2[C@@H]3C(=O)N(c4cccc(Oc5ccccc5)c4)C(=O)[C@@H]3CC[C@H]12", "composite z-score": 0.348}
{"smiles": "CCN1C(=O)[C@H]2[C@H]3[C@H](O)[C@H](O)CC(=NO[C@H](C)c4cn([C@H](CO)Cc5ccccc5)nn4)[C@@H]3CC[C@H]2C1=O", "composite z-score": 0.587}
{"smiles": "C#CCCCON=C1C[C@@H](O)[C@@H](O)[C@@H]2[C@@H]3C(=O)N(C[C@@H]4CCCO4)C(=O)[C@@H]3CC[C@@H]12", "composite z-score": 0.469}
{"smiles": "COC(=O)CC=C[C@@H](C)[C@@H](C=NOC[C@@H](O)COCc1ccco1)NS(=O)(=O)c1ccc(C)cc1", "composite z-score": 0.497}
{"smiles": "CC(=O)OC[C@H]1O[C@H](CC=NO[C@@H](C)c2cn([C@H](CO)Cc3ccccc3)nn2)C=C[C@@H]1OC(C)=O", "composite z-score": 0.387}
{"smiles": "CCc1cc2c(nc1CC)CCN(CCC(C)=NO[C@@H]1O[C@H](COC(C)=O)[C@@H](OC(C)=O)[C@H](OC(C)=O)[C@H]1OC(C)=O)C2", "composite z-score": 0.905}
{"smiles": "CC(C)(C)N1C(=O)[C@H]2[C@@H]3C(=CC[C@H]2C1=O)C(=O)[C@H]1O[C@H]1[C@H]3O", "composite z-score": 0.144}
{"smiles": "CC(C)=NOC(C)CN1CCCCc2nc(C)c(C)cc21", "note": "(stereo not given)", "composite z-score": 0.468}
{"smiles": "Cc1ccc2[nH]c3nc(CCCn4ccnc4-c4ccccc4)nnc3c2c1", "composite z-score": 0.32}
{"smiles": "COc1ccc(COC(=O)NN=C2C[C@@H](O)[C@@H](O)[C@@H]3[C@@H]4C(=O)N([C@@H](C)c5ccccc5)C(=O)[C@@H]4CC[C@H]23)cc1", "composite z-score": -0.587}
{"smiles": "COC(=O)CC=C[C@@H](C)[C@@H](C=NOC(C)CN1CCCCc2nc(C)c(C)cc21)NS(=O)(=O)c1ccc(C)cc1", "note": "(stereo not given in full)", "composite z-score": 1}
{"smiles": "CO[C@@H]1COC(=O)[C@H](CCSC)NC(=O)CC=C[C@@H](C)COC(=O)[C@@H]2CCCN2C(=O)CC=C[C@H]1C", "composite z-score": 0.898}
{"smiles": "COC(=O)[C@H](C)NC(=O)CC=C[C@@H](C)[C@@H]1C=C[C@H](O)[C@@H](CO)O1", "composite z-score": 0.643}
{"smiles": "CO[C@@H](C(C)C)[C@@H](C)C1OC(=O)CC1O", "note": "(stereo not given in full)", "composite z-score": -0.57}
{"smiles": "COc1ccc(OC[C@@H](CO)OC)cc1", "composite z-score": 0.202}
{"smiles": "COC(=O)[C@H](C)NC(=O)CCC1CC(OC(=O)NCc2ccc3c(c2)OCO3)CC2(CCCC(COC(=O)NCCC(C)C)O2)O1", "note": "(stereo not given in full)", "composite z-score": 0.0295}
{"smiles": "COc1cccc([C@H]2Oc3ccc(OC)cc3C(=NO[C@@H](C)c3cc(-c4c(C)cc(C)cc4C)no3)[C@@H]2O)c1", "composite z-score": -2.38}
{"smiles": "CCOC(=O)CCN1C(=O)[C@H]2[C@H]3[C@H](O)[C@H](O)CC(=NNC(=O)OCC)[C@H]3CC[C@H]2C1=O", "composite z-score": 0.459}
{"smiles": "O=C1[C@H]2[C@H]3[C@H](O)[C@H](O)CC(=NOC[C@@H](O)COCc4ccco4)[C@@H]3CC[C@H]2C(=O)N1Cc1ccc2c(c1)OCO2", "composite z-score": 1.15}
{"smiles": "CC(=O)OC[C@H]1O[C@H](CC=NO[C@@H](C)c2cc(-c3c(C)cc(C)cc3C)no2)C=C[C@@H]1OC(C)=O", "composite z-score": 0.0164}
{"smiles": "CCO[C@H](c1cc(OC)cc([N+](=O)[O-])c1OC)[C@H](C)[C@@H](OC)[C@H](C)C=CCC(=O)OC", "composite z-score": 0.835}
{"smiles": "COC(=O)[C@H](C)NC(=O)CCC1CC(OC(=O)NCc2ccc3c(c2)OCO3)CC2(CCCC(COC(=O)NCCc3ccc(Cl)cc3)O2)O1", "note": "(stereo not given in full)", "composite z-score": 0.351}
{"smiles": "COc1ccc(COC(=O)NN=C2C[C@@H](O)[C@@H](O)[C@@H]3[C@@H]4C(=O)N(c5cccc(Oc6ccccc6)c5)C(=O)[C@@H]4CC[C@H]23)cc1", "composite z-score": -0.479}
{"smiles": "COc1cccc([C@H]2Oc3ccc(OC)cc3C(=NOCC[C@@H]3C=C[C@H](OC(C)=O)[C@@H](COC(C)=O)O3)[C@@H]2O)c1", "composite z-score": 0.274}
